ERK AVP inh – blocks ERK signaling stimulated by vasopressin; Potency, µM (top dose mostly 57.5 µM), for the others: top-dose activity, negative = inhibition, usual class: inhibitors; actives 0.99% (n = 72,000); HEK293-V1b, vasopressin-stimulated pERK AlphaScreen; also: % is scaled to controls: 0 for no effect and ±100 for the full control effect; nearly all actives have a fitted effect of over 55% in size
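HEK293 cells stably expressing V1b receptor, preincubated 30 min at 37 °C with compound, then stimulated 5 min with 25 nM vasopressin. Phospho-ERK by AlphaScreen SureFire after 5 h RT; normalized to DMSO and vasopressin; AC50 by Hill fit.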
CRE-bla Fsk – alters forskolin-stimulated CRE reporter signaling in CHO cells; CHO CRE-bla reporter (cAMP response element driving beta-lactamase), forskolin EC10, beta-lactamase ratio; Potency, µM (highest dose often 38.2 µM), for inactives: at the highest dose activity change, negative = inhibition, hits mostly activators; actives 2.5% (n = 71,000); active = well fitted activation curve with a large enough effect in the signal ratio, with a control signal flat, not every such curve was filed as active; inconclusive = small, poorly fitted or top-dose-only effect, or effect the other way, or a change in a side signal; the % refers to the signal ratio; also: % of control where 0% means no effect
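Modulation of forskolin signalling: compounds in titration series added with EC10 NKH 477 to CHO cells carrying a CRE-driven beta-lactamase reporter, 3 h, 37C. CCF4 FRET ratio (460/530 nm, ex 405 nm) gives %activity and AC50.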
TSHR ag – TSH receptor (human) agonism; P16473; HEK293-CNG-TSHR cells (CNG channel as cAMP sensor), membrane potential dye, cAMP; Potency, µM (series often up to 57.1 µM), for the others: at the highest dose activation, hits mostly activators; actives 0.48% (n = 73,000); AID 926; active = well fitted activation curve with a large enough effect in the main read-out, with a control signal flat, not every such curve was filed as active; inconclusive = small, poorly fitted or top-dose-only effect, or a change in a side signal; inactive = no such curve, though single readings can be large or run the other way; % of control where 0% means no effect;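 also: the control signal comes from parental cells without the receptor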
Target sequence (P16473 whole entry, looked up): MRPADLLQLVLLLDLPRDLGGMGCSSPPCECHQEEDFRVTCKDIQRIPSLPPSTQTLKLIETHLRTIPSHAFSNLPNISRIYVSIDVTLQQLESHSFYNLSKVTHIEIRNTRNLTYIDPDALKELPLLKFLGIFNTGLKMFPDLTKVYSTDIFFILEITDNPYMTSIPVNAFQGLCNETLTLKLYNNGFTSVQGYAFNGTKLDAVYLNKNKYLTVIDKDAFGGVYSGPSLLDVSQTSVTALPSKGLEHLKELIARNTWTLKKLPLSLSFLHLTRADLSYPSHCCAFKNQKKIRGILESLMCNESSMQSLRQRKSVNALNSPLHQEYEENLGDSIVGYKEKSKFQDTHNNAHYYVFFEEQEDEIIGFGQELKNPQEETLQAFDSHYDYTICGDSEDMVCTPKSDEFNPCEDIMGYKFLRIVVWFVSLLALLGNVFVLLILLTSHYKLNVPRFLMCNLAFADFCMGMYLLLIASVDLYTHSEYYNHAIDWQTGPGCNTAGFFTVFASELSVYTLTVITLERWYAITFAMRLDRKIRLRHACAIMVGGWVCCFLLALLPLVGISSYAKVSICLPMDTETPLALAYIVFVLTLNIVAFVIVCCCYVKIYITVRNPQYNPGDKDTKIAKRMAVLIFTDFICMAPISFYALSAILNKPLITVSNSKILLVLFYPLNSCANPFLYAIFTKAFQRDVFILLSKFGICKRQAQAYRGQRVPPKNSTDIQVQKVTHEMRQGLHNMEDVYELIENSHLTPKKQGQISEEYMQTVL
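HEK 293 cells stably expressing TSHR and a modified CNG channel, with CNG-only parental cells as counterscreen, were preloaded 60 min at room temperature with membrane potential dye containing 100 uM RO 20-1724. Compound exposure was 30 min, and depolarization was read as fluorescence at 590 nm.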
HEK293 cAMP ctrl – counter-screen for TSHR agonists: cAMP increase in parental HEK293. parental HEK293 CNG cAMP sensor, membrane potential fluorescence. Potency, µM (series often up to 57.1 µM), inactives show at the highest dose activation, usual class: activators. actives 2.5% (n = 73,000); also: % of control where 0% means no effect; nearly all actives have a fitted effect of over 55% in size
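Parental HEK 293 cells stably expressing a cAMP-gated CNG channel were loaded with membrane potential dye containing 100 uM RO 20-1724 for 60 min. Compound added for 30 min; depolarization read as fluorescence intensity at 590 nm.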
Tau fil binding – tau filament binding; P10636; recombinant tau filaments, thioflavin S fluorescence, 15 h; filaments grown with octadecylsulfate alongside compound; Potency, µM (highest dose often 57.1 µM), without a hit: top-dose activity change, negative = inhibition; actives 2% (n = 71,000); AID 596;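 also: % is scaled to controls: 0 for no effect and ±100 for the full control effect; actives lower thioflavin S fluorescence by blocking filaments or displacing dye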
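Tau 2 uM in ThS buffer dispensed; compound added; 60 uM ODS added (finals 1 uM tau, 30 uM ODS); 15 h 37 C; fluor ex450/em510.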
An asterisk follows results filed as active; [ ] = dose if it differs, or a comment. Hits are enriched below; roughly 7.6% of the tested compounds scored in any of these assays. Unless noted, calls follow the shape of the dose curve; as a rule, active = well fitted curve in the direction sought with a large enough effect; inconclusive = small, poorly fitted or top-dose-only effect, or another doubt; inactive = no such curve, though single readings can be large; an effect the other way counts as inactive or inconclusive. Potency is read from the fitted curve at half-maximal effect.

Screening CC(C)c1ccc(/C=C2\C=C(c3ccc4ccccc4c3)OC2=O)cc1 returned ERK AVP inh -19.8%[11.5 µM], CRE-bla Fsk 18.7%[7.6 µM], TSHR ag 6.5%[11.4 µM], HEK293 cAMP ctrl 10.7%[11.4 µM] and Tau fil binding -23.7%[11.4 µM].
COCCn1c(=O)c(-c2ccccc2)nc2cnc(N3CCN(C)CC3)nc21 was read as ERK AVP inh 25.0%, CRE-bla Fsk inconclusive, TSHR ag 3.6%, HEK293 cAMP ctrl 10.7%[0.457 µM] and Tau fil binding -11.9%.
For c1cncc(CNc2nc(-c3ccc4c(c3)OCO4)nc3ccccc23)c1 the results were ERK AVP inh -20.7%, CRE-bla Fsk 12.6µM*, HEK293 cAMP ctrl 3.8% and Tau fil binding 0.0%.
Screening CCn1c(=N)c(C(=O)NCc2cccnc2)cc2c(=O)n3cccc(C)c3nc21 returned ERK AVP inh -8.4%, CRE-bla Fsk inconclusive, TSHR ag -4.1%, HEK293 cAMP ctrl 0.6% and Tau fil binding -6.5%.
C[C@@H]1Nc2ccc(Cl)cc2S(=O)(=O)N1 was read as ERK AVP inh -18.9%, CRE-bla Fsk -5.8%, TSHR ag -7.3%, HEK293 cAMP ctrl -12.7% and Tau fil binding -3.1%.
`CCn1c(C)nc2cc(-c3nnc(-c4c(-c5ccccc5)noc4C)o3)ccc21` gave ERK AVP inh inconclusive, CRE-bla Fsk inconclusive, TSHR ag inconclusive, HEK293 cAMP ctrl 20µM* and Tau fil binding 255.3%.
For CN(C)Cc1ccccc1-c1cc(NCc2ccccc2)ncn1 the results were ERK AVP inh -17.5%, CRE-bla Fsk -1.5%, TSHR ag inconclusive, HEK293 cAMP ctrl inconclusive and Tau fil binding 13.2%.
`C=CCn1c(SCC(=O)NCC2CCCO2)nc2scc(-c3ccco3)c2c1=O` (stereo not given) gave ERK AVP inh -23.8%, CRE-bla Fsk 6.31µM*, TSHR ag 24.4%, HEK293 cAMP ctrl 19.8% and Tau fil binding 21.6%.
For O=C(Nc1ccc(N2CCCC2)c(Cl)c1)c1ccco1 the results were ERK AVP inh inconclusive, CRE-bla Fsk inconclusive, TSHR ag -8.7%[11.4 µM], HEK293 cAMP ctrl -5.9%[11.4 µM] and Tau fil binding 3.98µM*.
`COc1ccc(-c2cc(-c3ccc(OC)cc3)[nH]n2)cc1` gave ERK AVP inh 3.16µM*, CRE-bla Fsk inconclusive, TSHR ag -0.8%, HEK293 cAMP ctrl 0.7% and Tau fil binding 89.4%.
COc1ncc2nc(C)c(=O)n(Cc3cccs3)c2n1 was read as ERK AVP inh -20.3%, CRE-bla Fsk 12.6µM*, HEK293 cAMP ctrl 20.4%[2.29 µM] and Tau fil binding -2.3%.
`CC1(C)C=Cc2c(cc3occ(-c4ccc5c(c4)OCO5)c(=O)c3c2O)O1` gave ERK AVP inh -0.4%.
N[C@H](C(=O)O)c1nn[nH]n1 was read as ERK AVP inh 1.1%, CRE-bla Fsk inconclusive, TSHR ag 7.0%, HEK293 cAMP ctrl -0.2% and Tau fil binding inconclusive.
`Nc1nc(CN2CCN(c3ccccc3)CC2)nc(N2CCCc3ccccc32)n1` gave ERK AVP inh -23.0%, CRE-bla Fsk -15.5%, TSHR ag inconclusive, HEK293 cAMP ctrl inconclusive and Tau fil binding -6.3%.
Screening Cc1cc(NC(=O)CSc2nc3c([nH]c4ccccc43)c(=O)n2-c2cccc(C(F)(F)F)c2)no1 returned ERK AVP inh -12.3%, CRE-bla Fsk 2µM*, HEK293 cAMP ctrl 3.3% and Tau fil binding inactive.
Screening CCOC(=O)N/N=C1/C[C@@H](O)[C@@H](O)[C@@H]2[C@@H]3C(=O)N(C[C@@H]4CCCO4)C(=O)[C@H]3CC[C@@H]12 returned ERK AVP inh 13.5%[11.5 µM], TSHR ag -0.1%[11.4 µM] and HEK293 cAMP ctrl 3.4%[11.4 µM].
O=C(Nc1ccc(N2CCCCC2)c(C(=O)O)c1)c1ccco1 was read as ERK AVP inh -16.0%, CRE-bla Fsk -1.3%, TSHR ag -3.7%, HEK293 cAMP ctrl 28.6% and Tau fil binding 2.9%.
Screening CCn1c(CSc2nc(C)cs2)nc2cc(S(=O)(=O)N(C)C)ccc21 returned ERK AVP inh 5.5%, CRE-bla Fsk 8.7%, TSHR ag 14.4%, HEK293 cAMP ctrl 23.8% and Tau fil binding 2.1%.
Cc1cc(C)nc(Nc2ccc(N3CCCC3)cc2)n1 was read as ERK AVP inh inconclusive, CRE-bla Fsk -6.1%, TSHR ag -5.3%, HEK293 cAMP ctrl 2.2% and Tau fil binding 15.8µM*.
For COCCn1c(=O)c(-c2ccc(OC)cc2)nc2cnc(OCc3ccccc3)nc21 the results were ERK AVP inh 6.1%, CRE-bla Fsk inconclusive, TSHR ag 1.7%, HEK293 cAMP ctrl 8.7% and Tau fil binding 11.9%.
For CCOC(=O)c1cc(-c2ccncc2)nc2c1c(C)nn2-c1ccccn1 the results were ERK AVP inh -12.1%, CRE-bla Fsk 3.16µM*, TSHR ag inconclusive, HEK293 cAMP ctrl inconclusive and Tau fil binding inconclusive.
Screening Cc1ccc2oc(=O)c3c4cc(O)c(O)c(C)c4oc3c2c1 returned ERK AVP inh -11.0%.
Screening COc1cccc(-c2cc(NCc3cnc(C)cn3)ncn2)c1 returned ERK AVP inh -22.8%, CRE-bla Fsk inconclusive, TSHR ag 3.0%, HEK293 cAMP ctrl 9.0% and Tau fil binding 5.3%.
COC(=O)C/C=C\[C@@H](C)[C@H]1C=C[C@H](O)[C@@H](CO)O1 was read as ERK AVP inh 4.4%[11.5 µM], TSHR ag -1.5%[11.4 µM] and HEK293 cAMP ctrl -4.1%[11.4 µM].
Screening COc1ccc(C(=O)N2CCC3(CCCN(C(=O)Nc4cccc(F)c4)C3)CC2)cc1 returned ERK AVP inh 23.1%, CRE-bla Fsk -10.6%, HEK293 cAMP ctrl 12.0% and Tau fil binding 1.6%.
For CN(C)Cc1ccccc1-c1nccc(NCc2cccs2)n1 the results were ERK AVP inh 1.5%, CRE-bla Fsk -5.6%, TSHR ag inconclusive, HEK293 cAMP ctrl 25.1µM* and Tau fil binding -4.1%.
For O=C(O)C1CC(=O)N(CCC23CC4CC(CC(C4)C2)C3)C(=Nc2ccccc2)S1 (stereo not given) the results were TSHR ag 5.1% and HEK293 cAMP ctrl 3.3%.
FC(F)(F)c1cccc(-c2noc(-c3cc(-c4ccccc4)c(C(F)(F)F)s3)n2)c1 was read as ERK AVP inh 13.0%, TSHR ag -0.5% and HEK293 cAMP ctrl 3.5%.
Screening COc1ncc2nc(-c3cccs3)c(=O)n(CCC#N)c2n1 returned ERK AVP inh -23.0%, CRE-bla Fsk 7.94µM*, TSHR ag 1.7%, HEK293 cAMP ctrl 4.4% and Tau fil binding 40.7%.

High-throughput results deposited in PubChem BioAssay by National Center for Advancing Translational Sciences (NCATS).
